The source made the active and inactive calls. Where a call stands in place of a potency, no number is given. Calls follow the shape of the dose curve; as a rule, active = well fitted curve in the direction sought with a large enough effect; inconclusive = small, poorly fitted or top-dose-only effect, or another doubt; inactive = no such curve, though single readings can be large; an effect the other way counts as inactive or inconclusive.
target: Cytochrome P450 3A4 (Homo sapiens) (UniProt P08684); experiment: qHTS Assay for Activators of Cytochrome P450 3A4 (AID 885); settings: recombinant CYP3A4, Luciferin-PPXE luminescence, 60 min; series mostly up to 57.1 µM; also: nearly all actives have a fitted effect of over 65% in size; also: potency is read from the fitted curve at half-maximal effect
Sequence (P08684 whole entry, looked up): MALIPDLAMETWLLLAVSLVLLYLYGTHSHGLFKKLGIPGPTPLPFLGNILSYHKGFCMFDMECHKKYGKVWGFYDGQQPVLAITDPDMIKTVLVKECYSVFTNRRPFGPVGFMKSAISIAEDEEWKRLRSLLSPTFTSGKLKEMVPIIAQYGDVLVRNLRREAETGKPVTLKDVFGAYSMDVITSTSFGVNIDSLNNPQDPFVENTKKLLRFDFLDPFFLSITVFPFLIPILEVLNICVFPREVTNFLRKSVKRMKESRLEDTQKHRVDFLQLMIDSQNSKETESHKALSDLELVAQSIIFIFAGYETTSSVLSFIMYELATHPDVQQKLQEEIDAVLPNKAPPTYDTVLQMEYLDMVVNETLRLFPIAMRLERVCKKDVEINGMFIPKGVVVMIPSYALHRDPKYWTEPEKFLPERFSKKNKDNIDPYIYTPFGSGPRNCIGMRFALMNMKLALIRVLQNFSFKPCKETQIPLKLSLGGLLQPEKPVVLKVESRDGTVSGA
In short: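 Activators are scored by enhanced luminescence from CYP3A4 conversion of luciferin-PPXE (25uM, equal to KM) to luciferin, after 60 min at RT with an NADPH-regenerating system.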

SMILES	Potency
O=C1C=CC(=O)c2c(O)cccc21	inactive
CC(=O)OC1CC2C(C)(C)C(=O)C=C[C@]2(C)C2CC[C@]3(C)C(=CC(=O)OC3c3ccoc3)[C@]12C (stereo not given in full)	inactive
Cc1nc2cnc(N3CCNCC3)nc2n(C)c1=O	inactive
COc1cc2c(cc1O)CC1c3c(cc(O)c(OC)c3-2)CCN1C (stereo not given)	inactive
ClC1=C(Cl)C2(Cl)C3C4C=CC(C4)C3C1(Cl)C2(Cl)Cl (stereo not given)	inactive
O=S1OCC2C(CO1)C1(Cl)C(Cl)=C(Cl)C2(Cl)C1(Cl)Cl (stereo not given)	inactive
CCOCN(C(=O)CCl)c1c(C)cccc1CC	15.8 µM (active)
CN1CC[C@@]2(CCCN(C(=O)c3ccco3)C2)C1	inactive
O=C1c2ccccc2-c2cccc3cccc1c23	inactive
COc1cc2c(cc1-c1cc3cc4ccoc4cc3oc1=O)OCO2	inactive
C=CCc1ccc(OC)cc1	inactive
ClC1=C(Cl)C2(Cl)C3C(Cl)C=CC3C1(Cl)C2(Cl)Cl (stereo not given)	inactive
ClC(Cl)=C(c1ccc(Cl)cc1)c1ccc(Cl)cc1	inactive
C/C=C/c1ccc2c(c1)OCO2	inactive
C=CCc1ccc2c(c1)OCO2	inactive
N#Cc1ccc(CN2CC[C@@]3(CCCNC3)C2)cc1	inactive
N#Cc1ccc(CN2CCC3(CC2)CCN(C(=O)Oc2ccccc2)CC3)cc1	15.8 µM (active)
COP(=S)(OC)Oc1ccc([N+](=O)[O-])cc1	inactive
COc1ccc2c(c1O)-c1c(OC)c(OC)cc3c1[C@H](C2)N(C)CC3	inactive

system: not listed separately; experiment: Confirmation and Secondary Assay for Modulators of Hemoglobin Beta Chain Splicing at IVS2 654 locus (AID 910); settings: HeLa EGFP-654 splicing reporter, GFP fluorescence, 48 h; series mostly up to 46.1 µM;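 also: per-well total GFP intensity by laser scanning cytometry after 2-day treatment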
In short: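 HeLa cells stably carrying EGFP interrupted by mutant beta-globin IVS2-654 intron (CMV-driven) were treated with compound for 2 days at 37C; corrected splicing was scored as total peak GFP intensity per well (488 nm excitation, 500-520 nm emission).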

SMILES	Potency
O=C(O)COc1ccc(Cl)cc1Cl	inactive
O=C1C=CC(=O)c2c(O)cccc21	inactive
O=C(O)CNCP(=O)(O)O	inactive
CC(=O)OC1CC2C(C)(C)C(=O)C=C[C@]2(C)C2CC[C@]3(C)C(=CC(=O)OC3c3ccoc3)[C@]12C (stereo not given in full)	inactive
O=S1OCC2C(CO1)C1(Cl)C(Cl)=C(Cl)C2(Cl)C1(Cl)Cl (stereo not given)	inactive
c1ccc(N=Nc2ccccc2)cc1	inactive
O=C1c2ccccc2-c2cccc3cccc1c23	inactive
COc1cc2c(cc1-c1cc3cc4ccoc4cc3oc1=O)OCO2	inactive
C=CCc1ccc(OC)cc1	inactive
ClC1=C(Cl)C2(Cl)C3C(Cl)C=CC3C1(Cl)C2(Cl)Cl (stereo not given)	inactive
ClC1=C(Cl)C2(Cl)C3C4CC(C5OC45)C3C1(Cl)C2(Cl)Cl (stereo not given)	inactive
ClC(Cl)=C(c1ccc(Cl)cc1)c1ccc(Cl)cc1	inactive
CCc1cccc(CC)c1N(COC)C(=O)CCl	inactive
C/C=C/c1ccc2c(c1)OCO2	inactive
C=CCc1ccc2c(c1)OCO2	inactive
COP(=S)(OC)Oc1ccc([N+](=O)[O-])cc1	inactive

Source: PubChem BioAssay (NCATS)
